# The sample as a whole holds a higher share of hits than the screen did.
# IDE exosite FP: exo-site inhibitors of human insulin-degrading enzyme; purified IDE, FL-6b probe fluorescence polarization; hits give low values; z-score at 20 µM; 17,000 tested, 6.3% active; P14735;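 active = z-score of -3 or lower, meaning strong loss of probe binding signal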;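 note: His-tagged human IDE residues 42-1019 made in E. coli with 30 nM FL-6b probe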
# Target sequence (P14735 42-1019 limits assumed): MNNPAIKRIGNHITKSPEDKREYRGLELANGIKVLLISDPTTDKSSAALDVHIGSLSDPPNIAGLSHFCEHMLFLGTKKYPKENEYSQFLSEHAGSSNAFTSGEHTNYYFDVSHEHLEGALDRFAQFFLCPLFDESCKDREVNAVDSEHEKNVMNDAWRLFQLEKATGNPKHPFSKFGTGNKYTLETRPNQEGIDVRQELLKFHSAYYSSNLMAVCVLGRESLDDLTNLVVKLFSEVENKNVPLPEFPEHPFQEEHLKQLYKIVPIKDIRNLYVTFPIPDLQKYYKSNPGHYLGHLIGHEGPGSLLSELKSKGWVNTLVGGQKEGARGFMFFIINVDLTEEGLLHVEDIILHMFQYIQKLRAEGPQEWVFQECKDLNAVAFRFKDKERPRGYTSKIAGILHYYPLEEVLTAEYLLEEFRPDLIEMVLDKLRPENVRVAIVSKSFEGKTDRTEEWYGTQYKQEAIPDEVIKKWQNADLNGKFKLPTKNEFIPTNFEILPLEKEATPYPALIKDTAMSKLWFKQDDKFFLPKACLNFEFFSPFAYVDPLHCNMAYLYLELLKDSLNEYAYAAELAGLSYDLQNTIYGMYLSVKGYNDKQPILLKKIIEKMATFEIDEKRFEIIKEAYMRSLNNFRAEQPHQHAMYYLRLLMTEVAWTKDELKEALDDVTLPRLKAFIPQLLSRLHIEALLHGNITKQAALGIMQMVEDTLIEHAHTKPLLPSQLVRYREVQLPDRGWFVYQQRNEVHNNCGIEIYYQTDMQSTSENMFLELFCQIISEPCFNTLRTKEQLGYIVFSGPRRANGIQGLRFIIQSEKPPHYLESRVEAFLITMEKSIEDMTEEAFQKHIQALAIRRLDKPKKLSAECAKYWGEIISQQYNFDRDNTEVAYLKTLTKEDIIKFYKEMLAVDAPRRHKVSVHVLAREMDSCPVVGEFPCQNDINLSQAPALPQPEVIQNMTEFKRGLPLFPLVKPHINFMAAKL
# * marks the source's active call; other numbers are inactive results; ! = a repeat was not active.
SMILES,IDE exosite FP
COc1ccc(C#Cc2ccc([C@H]3[C@H](CO)N4C(=O)CN(C(=O)c5ccncc5)C[C@@H]34)cc2)cc1,1.44
N#Cc1ccc(-c2cccc(-c3nc(C(=O)O)cc4c3[C@@H](CCO)N(CC3CCOCC3)C4)c2)cc1,-1.03
COc1cccc(S(=O)(=O)Nc2ccc3c(c2)C(=O)N(C)[C@H]2CC[C@H](CC(=O)NCC4CCCCC4)O[C@@H]2CO3)c1,-0.74
COCC(=O)N1[C@H](CO)[C@H](c2ccccc2)[C@@H]1C#N,2.43
C/C=C/c1cnc2c(c1)C(=O)N([C@@H](C)CO)C[C@@H](C)[C@H](CN(C)CC1CCOCC1)O2,0.0919
O=C(C1CCCCC1)N1CC(=O)N2[C@H](C1)[C@H](c1ccc(-c3ccccc3F)cc1)[C@@H]2CO,-0.709
C[C@@H]1CCCCO[C@@H](CN(C)C(=O)Nc2cccc3ccccc23)[C@H](C)CN([C@@H](C)CO)C(=O)c2cc(NC(=O)CCC(F)(F)F)ccc2O1,1.11
Cc1ccc(NC(=O)Nc2ccc3c(c2)C(=O)N(C)[C@H]2CC[C@H](CC(=O)NCC(F)(F)F)O[C@@H]2CO3)cc1,-1.98
Cc1noc(C)c1NC(=O)N1C[C@@H](O)COC[C@@H]2O[C@H](CC(=O)N[C@H]3CCN(Cc4ccccc4)C3)CC[C@H]21,0.14
C/C=C/c1ccc([C@@H]2[C@H](CO)N3C(=O)CN(C(=O)Nc4ccccc4F)C[C@@H]23)cc1,3.14
O=C(Cc1ccccn1)N[C@H]1CC[C@@H](CCNS(=O)(=O)c2cccc(F)c2)O[C@@H]1CO,0.701
CCCNC(=O)N1CC(=O)N2[C@H](CO)[C@H](c3ccc(-c4ccc(C)cc4)cc3)[C@@H]2C1,-1.36
COc1ccccc1-c1ccc([C@@H]2[C@@H](C#N)N(C(=O)CN(C)C)[C@H]2CO)cc1,-12.4*
CN1C(=O)c2cc(NC(=O)Nc3ccccc3F)ccc2OC[C@H]2O[C@@H](CC(=O)NCCc3ccncc3)CC[C@@H]21,-0.532
Cc1ccc(-c2ccc([C@H]3[C@H]4CN(C(=O)NC(C)C)CC(=O)N4[C@H]3CO)cc2)cc1,-0.622
CN(C)CC(=O)N1[C@@H](C#N)[C@@H](c2ccc(-c3ccc(C(=O)N(C)C)cc3)cc2)[C@@H]1CO,0.87
CN1CCCCN2[C@H](C1)[C@@H](c1ccc(C#Cc3ccccc3F)cc1)[C@@H]2CO,-3.44*
CCCC#Cc1ccc([C@@H]2[C@@H](CO)N3C(=O)CN(C(=O)Nc4ccccc4)C[C@H]23)cc1,4.95
C/C=C/c1ccc([C@@H]2[C@@H](CO)N(C(C)=O)C23CN(C(=O)NC2CCCCC2)C3)cc1,-0.358
COc1ccccc1-c1ccc([C@@H]2[C@H](CO)N3CCCCN(C(=O)NC4CCCC4)C[C@@H]23)cc1,-15.6*
CCC(=O)N1CC(=O)N2[C@H](C1)[C@H](c1ccc(-c3cccnc3)cc1)[C@@H]2CO,-0.804
O=C(C1CCCCC1)N1CC(=O)N2[C@H](CO)[C@H](c3ccc(C#Cc4cccc(F)c4)cc3)[C@H]2C1,-2.87
COc1ccccc1-c1ccccc1[C@@H]1[C@@H](CO)N(C(=O)CN(C)C)[C@H]1C#N,0.121
COc1cccc(-c2ccc([C@@H]3[C@H](CO)N4CCCCN(S(=O)(=O)c5cn(C)cn5)C[C@@H]34)cc2)c1,-10.7*
CN(C[C@@H]1[C@H](c2ccccc2)[C@H](CO)N1Cc1ccccn1)S(C)(=O)=O,1.19
SMILES,IDE exosite FP
Cc1cccc(-c2ccc(C3[C@@H]4CN(Cc5cccc(F)c5)C[C@H]3N4)cc2)c1 (some centres not stated),-0.438
CCCNC(=O)N1CC(=O)N2[C@H](CO)[C@@H](c3ccc(C#Cc4cccc(F)c4)cc3)[C@H]2C1,-3.68*
CO[C@H]1CN(C)C(=O)c2cc(NC(=O)Nc3cccc(Cl)c3)ccc2OC[C@@H](C)N(C(=O)Nc2c(C)noc2C)C[C@@H]1C,1.36
CCS(=O)(=O)N1CC(=O)N2[C@@H](CO)[C@H](c3ccc(-c4ccccc4F)cc3)[C@@H]2C1,2.24
Cn1cnc(S(=O)(=O)N2CCCCN3[C@H](C2)[C@H](c2ccc(-c4ccccc4F)cc2)[C@@H]3CO)c1,1.35
COc1ccc2c3c(n(C)c2c1)[C@@H](CO)N(C(=O)Nc1ccc(F)cc1)CC31CCN(S(=O)(=O)c2cccc(C)c2)CC1,-1.22
COc1ccccc1-c1ccccc1[C@@H]1[C@@H](C#N)N(C(=O)C2CC2)[C@H]1CO,2.64
CC[C@@H]1C/C=C\C[C@@H](C(C)C)NC(=O)CCC(=O)N1,1.13
COc1ccccc1NC(=O)N1CC(=O)N2[C@H](CO)[C@@H](c3ccc(-c4cccc(C)c4)cc3)[C@@H]2C1,-9.44*
COc1cccc(-c2ccc([C@H]3[C@H](CO)N4C(=O)CN(C(=O)C5CC5)C[C@@H]34)cc2)c1,-7.5*
COCC(=O)N1CCCCN2[C@@H](CO)[C@H](c3ccc(C#Cc4ccccc4)cc3)[C@@H]2C1,-11.3*
COc1ccc(NC(=O)N2CC(=O)N3[C@H](CO)[C@H](c4ccc(C5=CCCC5)cc4)[C@H]3C2)cc1,0.74
COCC(=O)N1CCC2(CC1)CN(C(=O)c1ccccn1)[C@@H](CO)c1c2c2ccc(OC)cc2n1C,-1.22
CN(C)CC(=O)N1[C@H](C#N)[C@@H](c2ccccc2-c2ccccc2F)[C@@H]1CO,-0.564
COc1ccccc1-c1ccc(C2[C@@H]3CN(Cc4cccc(F)c4)C[C@H]2N3)cc1 (some centres not stated),-3.17*
OC[C@@H]1[C@@H](c2ccc(Br)cc2)[C@H]2CN(Cc3cncnc3)CCCCN12,0.52
O=C(Nc1ccc(F)cc1)N1C[C@@H]2[C@H](c3ccccc31)[C@@H](CO)N2C(=O)c1ccncc1,2.67
CCCNC(=O)N1CC(=O)N2[C@H](CO)[C@H](c3ccc(-c4cccc(C)c4)cc3)[C@@H]2C1,-16.1*
COCCN(C[C@H]1[C@H](c2ccccc2)[C@@H](CO)N1C(=O)C1CC1)C(C)=O,0.176
OC[C@H]1[C@@H](c2ccc(-c3cccnc3)cc2)[C@@H]2CN(CC3CC3)CCCCN12,-1.25
CN1C(=O)c2cc(NC(=O)Cc3cccs3)ccc2OC[C@H]2O[C@@H](CC(=O)NCC3CCCCC3)CC[C@H]21,-0.177
CC(C)C#Cc1ccc([C@H]2[C@@H](C#N)N(C(=O)c3ccccn3)[C@@H]2CO)cc1,2.87
CNC(=O)C[C@H]1CC[C@@H]2[C@@H](COc3ccc(NS(=O)(=O)c4ccc(F)cc4)cc3C(=O)N2C)O1,0.09
O=C(CC1CC1)N1CC(=O)N2[C@H](C1)[C@H](c1ccc(/C=C/c3ccccc3)cc1)[C@@H]2CO,-3.79*
N#C[C@H]1[C@H](c2ccc(C#Cc3ccccc3F)cc2)[C@@H](CO)N1C(=O)C1CC1,3.36
CCC(=O)N1CCCCN2[C@H](CO)[C@H](c3ccc(-c4ccc(F)cc4)cc3)[C@H]2C1,3.33
CO[C@H]1CC[C@H]2CCN(C)C(=O)CCCN(C)C(=O)c3cc(C#N)ccc3OC[C@@H]1O2,0.194
COc1ccc(-c2ccc([C@H]3[C@H](CO)N4C(=O)CN(C(=O)c5ccccn5)C[C@@H]34)cc2)cc1,-0.0916
CC(C)NC(=O)N1CCCCN2[C@H](CO)[C@H](c3ccc(C#CC4CC4)cc3)[C@H]2C1,-1.75
Cc1ccccc1-c1ccc([C@H]2[C@H]3CN(S(C)(=O)=O)CCCCN3[C@H]2CO)cc1,-0.857
